Reference: the supplement of paper PMC9897528
A number with no mark means an inactive call.

Test system: Scedosporium aurantiacum CBS 136046
Test: growth inhibition relative to DMSO control (OD600); higher = more antifungal activity, active = 80 or more; extreme values may be limits of the assay
Conditions: 5 µM; 72 h; 37 °C
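Also: conidia screened in RPMI 1640 medium under 5% CO2, growth read by spectrophotometer, medium with 0.5% DMSO serving as the untreated reference.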

## O=C1c2cccc3cccc(c23)C(=O)N1CC1CO1 (stereo unspecified)
  growth inhibition: 19.8%

## Clc1ccc(Cn2c(CN3CCCC3)nc3ccccc32)cc1
  growth inhibition: 15.5%

## CCc1nc2ccccn2c1C(=O)NCc1ccccc1
  growth inhibition: 13%

## CC(C)(C)c1ccc(Oc2ccc(N)cc2)cc1
  growth inhibition: 15.8%

## CC(C)(C)NC(=O)N[C@H](C(=O)N1C[C@H]2[C@@H]([C@H]1C(=O)NC(CC1CCC1)C(=O)C(N)=O)C2(C)C)C(C)(C)C (stereo partly specified)
  growth inhibition: 10.8%

## CCc1ccccc1OCCN1CCCCCC1
  growth inhibition: 26.2%

## CC(=O)O[C@H]1C[C@@]2(C)[C@@H](C[C@@H](O)[C@H]3[C@@]4(C)CC[C@@H](O)[C@@H](C)[C@@H]4CC[C@@]32C)/C1=C(\CCC=C(C)C)C(=O)O
  growth inhibition: 19.6%

## CCC[C@@H]1C[C@@H](C(=O)N[C@@H]([C@H]2O[C@H](SC)[C@H](O)[C@@H](O)[C@H]2O)[C@H](C)Cl)N(C)C1
  growth inhibition: 16.8%

## Nc1nnc(-c2ccc(Cl)cc2)s1
  growth inhibition: 6.96%

## NCc1ccc(S(N)(=O)=O)cc1
  growth inhibition: 9.4%

## C[C@@H](c1nc(-c2ccc(C#N)cc2)cs1)[C@](O)(Cn1cncn1)c1ccc(F)cc1F
  growth inhibition: 60.6%

## COc1cc(Cc2cnc(N)nc2N)cc(OC)c1OC
  growth inhibition: 0.169%

## CC(C)(C)c1ccc(C(Cn2cccc(C(F)(F)F)c2=O)NC2Cc3ccccc3C2)cc1 (stereo unspecified)
  growth inhibition: 28.9%

## O=[N+]([O-])c1cn2c(n1)OC[C@@H](OCc1ccc(OC(F)(F)F)cc1)C2
  growth inhibition: 11.2%

## CCOC(=O)/C=C/[C@H](C[C@@H]1CCNC1=O)NC(=O)[C@@H](CC(=O)[C@@H](NC(=O)c1cc(C)on1)C(C)C)Cc1ccc(F)cc1
  growth inhibition: 1.27%

## Oc1ccc2[nH]c(-c3ccccc3)nc2c1
  growth inhibition: 26.7%

## Cc1ccc(N2CCC(CCOc3ccc(S(C)(=O)=O)cc3)CC2)nn1
  growth inhibition: 24.5%

## Cc1c(F)cccc1NC(=O)Nc1ccc(Cl)c(S(=O)(=O)[C@H]2CCCNC2)c1O
  growth inhibition: 4.56%

## Cc1[nH]c2ccccc2c1CC(=O)N[C@@H](Cc1ccccc1)C(=O)N(C)c1ccccc1
  growth inhibition: 10.7%

## O=C(O)C(Cc1c[nH]c2ccccc12)N1C(=O)c2ccccc2C1=O (stereo unspecified)
  growth inhibition: 19.9%

## CC(Cc1ccccc1)C(=O)Nc1ccc(Cl)cc1C(=O)O (stereo unspecified)
  growth inhibition: 0%

## CC(C)C(=O)N[C@H]1[C@H]([C@H](O)[C@H](O)CO)OC(C(=O)O)=C[C@@H]1N=[N+]=[N-]
  growth inhibition: 9.45%

## Oc1c(C(Nc2nc3ccccc3s2)c2ccc(OC(F)F)cc2)ccc2cccnc12 (stereo unspecified)
  growth inhibition: 12%

## C[C@H]1CC[C@@]2(O)C(C)(C)[C@@H]3CC[C@@]2(C)[C@H]1C3
  growth inhibition: 12.7%

## C[C@@H](NC(=O)c1ccccc1-c1ccccc1)B(O)O
  growth inhibition: 0.688%

## CCCCN1C[C@H](O)[C@@H](O)[C@H](O)[C@H]1CO
  growth inhibition: 3.51%

## OC(Cn1cncn1)(Cn1cncn1)c1ccc(F)cc1F
  growth inhibition: 29.9%

## NC(=S)N/N=C/c1ncccc1N
  growth inhibition: 23.2%

## CCN(CC)S(=O)(=O)c1ccc(Cl)c(C(=O)Nc2sc3c(c2C#N)CCCC3)c1
  growth inhibition: 25.7%

## OCCC#Cc1nc(-c2ccc(F)cc2)c(-c2ccncc2)n1CCCc1ccccc1
  growth inhibition: 13.8%

## O=C(/C=C\n1cnc(-c2cc(C(F)(F)F)cc(C(F)(F)F)c2)n1)NNc1ccccn1
  growth inhibition: 24.4%

## Cc1oncc1C(=O)Nc1ccc(C(F)(F)F)cc1
  growth inhibition: 15.6%

## CCCCc1ccc(-c2nc(C)c(C(=O)OC)s2)cc1
  growth inhibition: 12.4%

## O=C(CC1Sc2ncnn2C1=O)Nc1ccc(Br)cc1 (stereo unspecified)
  growth inhibition: 33.4%

## O=C(Nc1ccccc1C(=O)O)c1cccc(Oc2ccccc2)c1
  growth inhibition: 0.169%

## Cc1cc(CCCOc2c(C)cc(-c3noc(C(F)(F)F)n3)cc2C)on1
  growth inhibition: 9.58%

## COc1ccc2cc3[n+](cc2c1OCCN(CCn1cncn1)Cc1ccc(F)cc1F)CCc1cc2c(cc1-3)OCO2
  growth inhibition: 2.66%

## CONC(=N)c1ccc(-c2ccc(-c3ccc(C(=N)NOC)cc3)o2)cc1
  growth inhibition: 29.9%

## O=C(O)/C=C/C=C/c1cccc(Oc2cc(Cl)cc(Cl)c2)c1
  growth inhibition: 13.8%

## CC1CCc2c(N3CCC(O)CC3)c(F)cc3c(=O)c(C(=O)O)cn1c23 (stereo unspecified)
  growth inhibition: 16.2%

## CCCCCCC1c2ccc(O)cc2Oc2cc(O)ccc21
  growth inhibition: 4.47%

## FC(F)(F)c1cc(C(F)(F)F)c2ccc3nc(-c4nnco4)cn3c2n1
  growth inhibition: 4.29%

## CCOC(=O)N[C@@H]1CC[C@@H]2[C@@H](C1)C[C@H]1C(=O)O[C@H](C)[C@H]1[C@H]2/C=C/c1ccc(-c2cccc(F)c2)cn1
  growth inhibition: 44.3%

## CCOc1ccc(/C=N/NC(=O)C2CC2c2ccc(C(C)(C)C)cc2)cc1OCC (stereo unspecified)
  growth inhibition: 18.4%

## COC1CC2CCC(C)C(O)(O2)C(=O)C(=O)N2CCCCC2C(=O)OC(C(C)CC2CCC(OCCO)C(OC)C2)CC(=O)C(C)/C=C(\C)C(O)C(OC)C(=O)C(C)CC(C)/C=C/C=C/C=C/1C (stereo unspecified)
  growth inhibition: 10.9%

## CC(Oc1ccc(Cl)cc1Cl)C(=O)NCc1ccc2c(c1)OCO2 (stereo unspecified)
  growth inhibition: 17.5%

## O=C(O)CSc1cc(NS(=O)(=O)c2cccc3cccnc23)c2ccccc2c1O
  growth inhibition: 20.8%

## O=C(Nc1nnc(-c2ccccc2)o1)c1ccc(F)cc1
  growth inhibition: 31.3%

## COc1cccc(N2CCN(C3=Nc4c(F)cccc4[C@H](CC(=O)O)N3c3cc(C(F)(F)F)ccc3OC)CC2)c1
  growth inhibition: 9.61%

## Nc1nc2c(ncn2COC(CO)CO)c(=O)[nH]1
  growth inhibition: 11.1%

## O=C(CCc1ccc2c(c1)OCO2)NCc1ccc(-c2ccccc2F)cc1
  growth inhibition: 28.3%

## O=C(CSc1nnc(Br)n1-c1ccc(C2CC2)c2ccccc12)Nc1ccc(C(=O)O)cc1Cl
  growth inhibition: 18.4%

## CCC(C)NCC(O)Cn1c2ccc(Cl)cc2c2cc(Cl)ccc21 (stereo unspecified)
  growth inhibition: 25%

## NCC(=O)Nc1ccc(-n2nc(C(F)(F)F)cc2-c2ccc3c(ccc4ccccc43)c2)cc1
  growth inhibition: 25.5%

## O=C(Nc1ncc(Cc2cccc3ccccc23)s1)C1CCCCC1
  growth inhibition: 4.7%

## CC(C)(C)NC(=O)[C@@H]1CN(Cc2cnc3occc3c2)CCN1C[C@@H](O)C[C@@H](Cc1ccccc1)C(=O)N[C@H]1c2ccccc2C[C@H]1O
  growth inhibition: 1.85%

## N#C/C(=C1/SC[C@H](c2ccc(Cl)cc2Cl)S1)n1ccnc1
  growth inhibition: 85.6% (active)

## O=S(=O)(Nc1cccc2cccnc12)c1ccccc1
  growth inhibition: 13.6%

## Cc1cc(-c2ccccc2)c(C(=O)C(=O)Nc2ccc(N3CCN(c4ncc(F)cn4)CC3)cc2)n1C
  growth inhibition: 81.8% (active)

## CSc1ccc2c(c1)C(N1CCN(C)CC1)Cc1ccccc1S2 (stereo unspecified)
  growth inhibition: 46.7%

## COC(=O)Nc1nc2cc(Sc3ccccc3)ccc2[nH]1
  growth inhibition: 0.273%

## Nc1cccc(-c2nc(N)nc(NC3Cc4ccccc4C3)n2)c1
  growth inhibition: 21.5%

## O=C1[C@H](CC[C@H](O)c2ccc(F)cc2)[C@@H](c2ccc(O)cc2)N1c1ccc(F)cc1
  growth inhibition: 13.9%

## O=S(=O)(NCB(O)O)c1cc2c(Cl)ccc(Cl)c2s1
  growth inhibition: 5.78%

## O=C(Nc1ccc(F)cc1)c1nn(-c2ccccc2)c(=O)cc1Cl
  growth inhibition: 32.8%

## CCOc1ccc(C(=O)NCCc2ccccc2)cc1
  growth inhibition: 33.4%

## COc1c(F)c(F)cc2c(=O)c(C(=O)O)cn(C3CC3)c12
  growth inhibition: 43.8%

## COc1c(NC(=O)[C@H]2CC[C@@H](COc3ccc([N+](=O)[O-])cc3)CC2)c(F)cc2c(=O)c(C(=O)O)cn(C3CC3)c12
  growth inhibition: 15.5%

## O=c1cc(OCc2ccccc2)ccn1Cc1ccccc1
  growth inhibition: 9.92%

## O=[N+]([O-])c1cn(Cc2nc(O)nc(O)c2Br)cn1
  growth inhibition: 20.5%

## Nc1nc2c(ncn2COCCO)c(=O)[nH]1
  growth inhibition: 11.1%

## C[C@H](Cn1cnc2c(N)ncnc21)OCP(=O)(O)O
  growth inhibition: 13.7%

## C[C@@H]1O[C@@H]1P(=O)(O)O
  growth inhibition: 3.95%

## O=c1ccc2ncc(=O)n3c2n1CC3CN1CCC(NCc2cc3c(cn2)OCCC3)CC1 (stereo unspecified)
  growth inhibition: 0%

## CCN(CC)CCn1c(=N)n(CC(O)COc2ccc(Cl)cc2Cl)c2ccccc21 (stereo unspecified)
  growth inhibition: 10.2%

## O=S(=O)(Nc1ccc(-n2cccc2)cc1)c1ccc(Cl)c(Cl)c1
  growth inhibition: 41.8%
